Test results taken from PubChem BioAssay (NCI).
About 83,000 compounds went through this panel and 20% of them were active in at least one assay; those are over-represented in the sample as a whole.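 Single-dose data. Exposure time 48 hours. Values below 10 considered active.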 Values without a mark were called inactive. Calls of active or inactive are those of the source.

Assays:
Assay in all cases: NCI-60 one-dose screen, 48 h (100 = growth as untreated, 0 = no growth, -100 = all killed)
Conditions in all cases: 10 µM unless noted
[1] = tested on: SR leukemia
[2] = tested on: RPMI-8226 leukemia
[3] = tested on: OVCAR-8 ovarian
[4] = tested on: OVCAR-5 ovarian
[5] = tested on: OVCAR-4 ovarian
[6] = tested on: SK-OV-3 ovarian
[7] = tested on: IGROV1 ovarian
[8] = tested on: OVCAR-3 ovarian
[9] = tested on: HS 578T breast
[10] = tested on: NCI/ADR-RES ovarian
[11] = tested on: T-47D breast
[12] = tested on: BT-549 breast
[13] = tested on: MDA-MB-435 melanoma
[14] = tested on: SW-620 colon
[15] = tested on: MCF7 breast
[16] = tested on: HCT-116 colon
[17] = tested on: HCC-2998 colon
[18] = tested on: KM12 colon

Q: Which growth [1] does the source give for `CCN(CC)c1ccc(N2C(=O)/C(=C/c3cccs3)SC2=S)cc1` here?
A: The growth was 95.4%.

Q: And the growth [2]?
A: The growth was 97%.

Q: And the growth [3]?
A: The growth was 99.6%.

Q: And the growth [4]?
A: The growth was 95.4%.

Q: What about the growth [5] of the same compound?
A: Its growth is 81.9%.

Q: What about the growth [6] of the same compound?
A: The growth was 113%.

Q: What about the growth [7] of the same compound?
A: The growth was 99.4%.

Q: What about the growth [8] of the same compound?
A: The growth was 101%.

Q: And the growth [9]?
A: The growth was 103%.

Q: What about the growth [10] of the same compound?
A: Its growth is 96.6%.

Q: And the growth [11]?
A: Its growth is 83%.

Q: And the growth [12]?
A: The growth was 102%.

Q: What about the growth [13] of the same compound?
A: Its growth is 95.4%.

Q: What about the growth [14] of the same compound?
A: The growth was 103%.

Q: And the growth [15]?
A: The growth was 89.9%.

Q: What about the growth [16] of the same compound?
A: Its growth is 95.9%.

Q: And the growth [17]?
A: The growth was 110%.

Q: What about the growth [18] of the same compound?
A: The growth was 100%.

Q: For `COc1cc(-c2cc(-c3ccc(Nc4ncnc5cc(Cl)ccc45)cc3)nc(N3CCN(C)CC3)n2)cc(OC)c1OC`, which growth [1] is on record?
A: The growth was 42.7%.

Q: And the growth [2]?
A: The growth was 76.2%.

Q: What about the growth [3] of the same compound?
A: The growth was 35.1%.

Q: What about the growth [4] of the same compound?
A: The growth was 103%.

Q: And the growth [5]?
A: The growth was 58.9%.

Q: And the growth [6]?
A: The growth was 114%.

Q: What about the growth [7] of the same compound?
A: Its growth is 81.3%.

Q: And the growth [8]?
A: The growth was 105%.

Q: And the growth [9]?
A: Its growth is 73.2%.

Q: And the growth [10]?
A: Its growth is 85.3%.

Q: And the growth [11]?
A: Its growth is 99.3%.

Q: And the growth [12]?
A: The growth was 94.5%.

Q: And the growth [13]?
A: Its growth is 102%.

Q: What about the growth [14] of the same compound?
A: Its growth is 72.4%.

Q: And the growth [15]?
A: The growth was 53.8%.

Q: What about the growth [16] of the same compound?
A: Its growth is 64%.

Q: And the growth [17]?
A: The growth was 110%.

Q: And the growth [18]?
A: The growth was 86.1%.

Q: What does the source list for `CCOC(=O)C/C(=N\Nc1cc(=O)[nH]c2ccc(Cl)cc12)C(=O)OCC`?
A: growth [1]: 47%; growth [2]: 57.2%; growth [3]: 110%; growth [4]: 98.9%; growth [5]: 107%; growth [6]: 123%; growth [7]: 97.6%; growth [8]: 110%; growth [9]: 94.9%; growth [10]: 95.8%; growth [11]: 102%; growth [12]: 99.3%; growth [13]: 102%; growth [14]: 93.8%; growth [15]: 96.5%; growth [16]: 100%; growth [17]: 97.4%; growth [18]: 102%

Q: Which growth [1] does the source give for `COc1cc(N2C(=O)[C@H](c3ccccc3)C2c2ccc(SC)cc2)cc(OC)c1OC` (some centres undefined) here?
A: The growth was -5.24% (active).

Q: What about the growth [2] of the same compound?
A: Its growth is -9.2% (active).

Q: And the growth [3]?
A: Its growth is 4.09% (active).

Q: What about the growth [4] of the same compound?
A: Its growth is 56.8%.

Q: And the growth [5]?
A: Its growth is 48.6%.

Q: What about the growth [6] of the same compound?
A: The growth was 8.14% (active).

Q: And the growth [7]?
A: The growth was 13.7%.

Q: What about the growth [8] of the same compound?
A: The growth was 8.73% (active).

Q: And the growth [9]?
A: Its growth is 20.6%.

Q: What about the growth [10] of the same compound?
A: The growth was 9.89% (active).

Q: And the growth [11]?
A: The growth was 61.9%.

Q: What about the growth [12] of the same compound?
A: Its growth is -6.28% (active).

Q: What about the growth [13] of the same compound?
A: Its growth is -23.7% (active).

Q: What about the growth [14] of the same compound?
A: Its growth is 25.2%.

Q: What about the growth [15] of the same compound?
A: The growth was 6.93% (active).

Q: What about the growth [16] of the same compound?
A: Its growth is 0.933% (active).

Q: What about the growth [17] of the same compound?
A: Its growth is 12.6%.

Q: And the growth [18]?
A: Its growth is 10.2%.

Q: With `N#C/C(=C\c1ccc(-c2ccc(Cl)cc2)o1)c1ccc(Cl)cc1` as the compound, how does the growth [1] read?
A: Its growth is 59.6%.

Q: And the growth [2]?
A: Its growth is 44.8%.

Q: What about the growth [3] of the same compound?
A: Its growth is 58.4%.

Q: And the growth [4]?
A: The growth was 68.1%.

Q: What about the growth [5] of the same compound?
A: Its growth is -14.1% (active).

Q: And the growth [6]?
A: Its growth is 75.5%.

Q: What about the growth [7] of the same compound?
A: Its growth is 23.6%.

Q: And the growth [8]?
A: The growth was 56.4%.

Q: What about the growth [9] of the same compound?
A: The growth was 29.8%.

Q: And the growth [10]?
A: Its growth is 60%.

Q: And the growth [11]?
A: Its growth is 51.2%.

Q: What about the growth [12] of the same compound?
A: The growth was 79.5%.

Q: And the growth [13]?
A: The growth was 85.1%.

Q: And the growth [14]?
A: The growth was 66.2%.

Q: And the growth [15]?
A: Its growth is 62.1%.

Q: What about the growth [16] of the same compound?
A: The growth was 12.7%.

Q: What about the growth [17] of the same compound?
A: Its growth is 96.4%.

Q: And the growth [18]?
A: The growth was 88.9%.

Q: What does the source list for `O=C1Nc2ccc(F)cc2/C1=N/c1nnc(Sc2ccccc2)s1`?
A: growth [1]: 61%; growth [2]: 55.7%; growth [3]: 89.7%; growth [4]: 113%; growth [5]: 95%; growth [6]: 97.1%; growth [7]: 80.2%; growth [8]: 97.3%; growth [9]: 94.4%; growth [10]: 85.3%; growth [11]: 61.5%; growth [12]: 105%; growth [13]: 99.7%; growth [14]: 91.9%; growth [15]: 22.2%; growth [16]: 99.3%; growth [17]: 104%; growth [18]: 88%

Q: Which growth [1] does the source give for `CN(C)c1ccc(/C=C/C(=O)c2ccc(Nc3nc(Nc4ccc(F)cc4)nc(Nc4ccc(Cl)cc4)n3)cc2)cc1` here?
A: Its growth is 4.77% (active).

Q: And the growth [2]?
A: The growth was 30.5%.

Q: And the growth [3]?
A: The growth was 48.8%.

Q: What about the growth [4] of the same compound?
A: Its growth is 74.2%.

Q: And the growth [5]?
A: The growth was 76.5%.

Q: And the growth [6]?
A: Its growth is 108%.

Q: And the growth [7]?
A: Its growth is 72.4%.

Q: And the growth [8]?
A: Its growth is 89.2%.

Q: What about the growth [9] of the same compound?
A: Its growth is 77.2%.

Q: And the growth [10]?
A: The growth was 66.4%.

Q: What about the growth [11] of the same compound?
A: Its growth is 50.4%.

Q: What about the growth [12] of the same compound?
A: Its growth is 75.7%.

Q: And the growth [13]?
A: Its growth is 56.2%.

Q: And the growth [14]?
A: Its growth is 92.3%.

Q: And the growth [15]?
A: Its growth is 56.7%.

Q: What about the growth [16] of the same compound?
A: Its growth is 58.7%.

Q: What about the growth [17] of the same compound?
A: The growth was 111%.

Q: And the growth [18]?
A: The growth was 73.8%.

Q: With `O=c1ccc2nc(C(F)(F)F)nn(-c3ccccc3)c-2c1` as the compound, how does the growth [1] read?
A: Its growth is -11.3% (active).

Q: And the growth [2]?
A: Its growth is 45.8%.

Q: What about the growth [3] of the same compound?
A: Its growth is 73.1%.

Q: What about the growth [4] of the same compound?
A: Its growth is 102%.

Q: What about the growth [5] of the same compound?
A: Its growth is 79.8%.

Q: And the growth [6]?
A: Its growth is 79.3%.

Q: And the growth [7]?
A: Its growth is 71.7%.

Q: What about the growth [8] of the same compound?
A: The growth was -26.1% (active).

Q: What about the growth [9] of the same compound?
A: The growth was 74%.

Q: What about the growth [10] of the same compound?
A: The growth was 84%.

Q: And the growth [11]?
A: The growth was -40.8% (active).

Q: And the growth [12]?
A: Its growth is 69.2%.

Q: And the growth [13]?
A: The growth was 62.3%.

Q: And the growth [14]?
A: Its growth is -63.3% (active).

Q: And the growth [15]?
A: Its growth is -49.3% (active).

Q: What about the growth [16] of the same compound?
A: Its growth is 35.2%.

Q: And the growth [17]?
A: The growth was 102%.

Q: And the growth [18]?
A: The growth was 96.8%.
